From PubChem
The list is not random: actives were taken first. Their share in the collection is about 4.8%.
hcDAF12 agonist: activators of H. contortus DAF-12 nuclear receptor; HEK293 hcDAF-12 lit1-tk-luc reporter, luminescence; 0% DMSO, 100% Δ7-dafachronic acid; activation, % at 6.8 µM; 1.4% of 370,000 active; AID 652067;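 active means activation above the mean of all tested compounds plus 3 SD, cut at about 5.5% in these data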;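 further: 100% = response to 3 µM Δ7-dafachronic acid high control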
DAX1 inh-1: inhibits human nuclear receptor DAX1; HEK293 Gal4-DAX1 luciferase reporter, luminescence; inhibition, % at 6.75 µM; P51843; 0.99% of 340,000 active; AID 504766;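 active means inhibition above the mean over all tested compounds plus 3 SD, cut at about 4.2% in these data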;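 further: 0% = DAX1-transfected cells with DMSO and 100% = empty-vector control cells with DMSO; inhibition shows as a rise in luminescence from relieved DAX1 repression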
Target sequence (P51843 207-470 limits assumed): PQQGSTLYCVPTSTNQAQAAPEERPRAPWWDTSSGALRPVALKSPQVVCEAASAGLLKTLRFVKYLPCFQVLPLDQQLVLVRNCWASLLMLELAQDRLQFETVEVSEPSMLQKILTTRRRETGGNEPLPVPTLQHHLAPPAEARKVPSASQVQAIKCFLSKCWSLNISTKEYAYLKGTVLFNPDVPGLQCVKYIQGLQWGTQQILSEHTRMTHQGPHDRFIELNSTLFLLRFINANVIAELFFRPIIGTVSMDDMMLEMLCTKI
hgDAF-12 ag: activates the H. glycines DAF-12 receptor ligand-binding domain; HEK293 GAL4-hgDAF12 UAS-luciferase reporter, agonist luminescence; normalized to butyrate control; 1.8% of 370,000 active; activation, % at 6.8 µM; AID 687014;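 active means activation above a cutoff set at the mean of all screened compounds plus 3 SD, cut at about 10% in these data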;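 further: 0% = DMSO wells and 100% = sodium butyrate wells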
DAX1 inh-2: blocks DAX1 repression of SF-1 activated StAR promoter; HEK293T StAR-luciferase reporter, SF-1/DAX-1 repression relief; inhibition, % at 6.8 µM; 1.1% of 370,000 active; AID 652010;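 active means inhibition above the mean over all tested compounds plus 3 SD, cut at about 3.6% in these data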;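 further: 0% = DAX-1 cells with DMSO and 100% = cells lacking DAX-1 with DMSO; higher inhibition means more luminescence from relief of DAX-1 repression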
SMARCA2 act: SMARCA2 function activation, primary screen. MG213 cells, MMTV-luciferase reporter, dexamethasone, overnight. activation, % at 9.1 µM. 1% of 370,000 active. AID 652017; in the data active means activation above about 7.8%;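 further: 0% = vehicle wells and 100% = reference activator wells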
ssDAF12 agonist: S. stercoralis DAF-12 activation, primary screen | HEK293 ssDAF-12/GRIP1 lit1-tk-luc reporter, luminescence; % of 3 µM dafachronic acid response | activation, % at 6.8 µM | 1% of 370,000 active;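 active means activation above the mean over all tested compounds plus 3 SD, cut at about 0.9% in these data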;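 further: 0% = DMSO-only wells and 100% = 3 µM delta7-dafachronic acid wells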
LXR ag: activates human LXR-beta, counter-screen for hcDAF-12 agonists; shares compounds with hcDAF12 agonist; activation, % at 6.8 µM; HEK293 Gal4-LXR tk-luc reporter, luminescence, 24 h; normalized: DMSO 0%, positive control 100%; 3,400 tested, under 10 active;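 active means mean percent activation of the reporter above a cutoff set as the average over tested compounds plus their standard deviation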
hcDAF12 ag: hcDAF-12 agonism, confirmation assay. shares compounds with hcDAF12 agonist. HEK293 hcDAF-12 lit1-tk-luc reporter, luminescence; % of Δ7-dafachronic acid response. activation, % at 6.8 µM. 61% of 3,400 active;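 active means mean activation across triplicate tests above the threshold derived from the earlier primary screen, cut at about 5.5% in these data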;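 further: 0% = DMSO only wells and 100% = 3 µM Δ7-dafachronic acid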
Active calls of the source: *; / = no result given.

SMILES	hcDAF12 agonist	DAX1 inh-1	hgDAF-12 ag	DAX1 inh-2	SMARCA2 act	ssDAF12 agonist	LXR ag	hcDAF12 ag
C[C@H]1C(=O)N2[C@@H](C[C@]3(c4c[nH]c5ccccc45)c4ccccc4N(S(=O)(=O)c4ccccc4)[C@H]23)C(=O)N1C	6.8*	/	0.7	/	/	-0.9	-0.3	1.8
COc1cccc(NC(=O)n2ncc3c(C)cccc32)c1	13.3*	0.4	16.9*	3.0	1.8	1.8*	1.5	13.5*
Cc1cc(Cl)c2oc(C(=O)N(C)Cc3cc(C)[nH]n3)c(C)c2c1	-1.7	0.9	-2.0	0.5	-0.6	-0.6	/	/
COc1ccc(-c2cc(-c3ccc(C)cc3)n[nH]2)c(O)c1	6.9*	5.8*	13.1*	3.6	0.5	0.4	1.0	2.4
CN=C1NC(=O)/C(=C\c2cc(C)n(-c3ccccc3F)c2C)S1	2.4	/	4.9	/	/	-0.6	/	/
Cc1ccc(SC2=C(Sc3ccc(C)cc3)C(=O)c3ccccc3C2=O)cc1	9.7*	3.1	6.1	1.6	4.9	0.7	0.0	2.3
COc1ccc(-c2nc3ccccc3c(=O)n2CCOc2ccccc2C)cc1	6.6*	6.9*	2.6	-0.2	2.0	0.0	-0.3	1.6
CCC1CCC(NC(=O)Nc2cccc(OC)c2)CC1 (stereo unspecified)	12.3*	2.8	18.7*	3.2	7.4	-0.6	1.1	6.2*
Cc1ccc2nc(Br)c3c(c2c1)OC(CBr)C3 (stereo unspecified)	7.4*	-0.6	0.8	0.0	-2.2	-2.0	-0.2	0.0
Cc1ccc(CN=C2Nc3ccccc3CS2)cc1	9.7*	0.8	15.4*	4.1*	5.6	0.4	1.9	10.1*
CCn1ncc(Br)c1C(=O)Nc1ccc(C(C)C)cc1	7.8*	1.0	10.2	-0.3	-2.0	-0.5	0.1	2.8
COc1ccc(NC(=O)C2C3C=CC(C3)C2C(=O)O)cc1 (stereo unspecified)	-1.8	2.1	-2.1	-0.2	2.0	-1.5	/	/
Cc1ccc(N=C2NC(=O)/C(=C/C=C/c3ccco3)S2)cc1	7.9*	0.8	1.7	0.3	6.5	-0.1	0.2	5.6
COc1cccc(CC(=O)N2CCC(n3nccc3NC(=O)C3CCOC3)CC2)c1 (stereo unspecified)	6.9*	0.1	3.5	0.9	-2.5	-0.3	-0.1	4.8
Cc1ccccc1OCCCN1CCC(C(O)(c2ccccc2)c2ccccc2)CC1	-1.9	/	0.0	-0.5	-4.1	-0.5	/	/
CN(C)C=Nc1ccc(Cl)c(Cl)c1	-1.7	1.5	1.6	-0.3	-0.9	-1.5	/	/
Cc1ccnc(NC(=O)Nc2cccc(F)c2)c1	16.4*	-0.6	17.0*	3.7*	0.6	1.5*	2.0	14.6*
CC(CC(=O)N1CCc2ccccc21)n1cccn1 (stereo unspecified)	10.6*	0.6	8.2	2.8	1.0	0.1	0.0	5.7*
Cn1cc(CNC(=O)c2ccc3nc(Cc4ccccc4F)oc3c2)cn1	3.1	0.8	4.3	1.4	2.4	0.0	/	/
COc1cc2c(cc1NC(=O)Nc1ccc(C)cc1)oc1ccccc12	8.5*	-1.1	7.1	0.1	-1.5	-0.8	-0.1	1.4
CC(C)C[C@@H]1COc2cccc(N3CCCC3)c2S(=O)(=O)N1	-1.3	/	-4.3	0.1	-3.3	-0.9	/	/
COc1ccc(Cc2c(-c3cccc(Cl)c3)nc3ccc(Br)cn23)c(C)c1	-0.1	/	5.9	2.8	4.2	-1.1	/	/
CC(C)(C)c1ccc(C(=O)NCc2ccccc2)cc1	1.6	2.0	10.0	1.6	2.7	-1.2	/	/
O=C1N[C@@H](Cc2ccccc2)C(=O)N2[C@H]1C[C@]1([C@]34C[C@H]5C(=O)N[C@@H](Cc6ccccc6)C(=O)N5[C@H]3N(S(=O)(=O)c3ccccc3)c3ccccc34)c3ccccc3N(S(=O)(=O)c3ccccc3)[C@H]21	1.1	0.5	-1.4	-0.8	2.3	-1.2	/	/
COc1cccc(C(=O)N[C@H](C(=O)N2CCC[C@H]2C(=O)NCCc2ccccc2Cl)C2CCCCC2)c1	-0.7	/	-4.3	1.6	-2.1	-1.1	/	/
SMILES	hcDAF12 agonist	DAX1 inh-1	hgDAF-12 ag	DAX1 inh-2	SMARCA2 act	ssDAF12 agonist	LXR ag	hcDAF12 ag
O=C(O)c1ccc2c(c1Nc1ccccc1)C(=O)c1ccccc1C2=O	7.5*	4.4*	-0.4	0.4	-2.1	0.5	-0.3	2.8
CCOc1cccc(C(=O)NC(=S)Nc2ccc3c(c2)OCCO3)c1	2.0	1.2	8.1	0.2	1.3	-0.8	/	/
Cc1ccc(NC(=O)c2ccc(OC(=O)COc3cccc(Cl)c3)cc2)cc1	7.6*	0.8	11.7*	3.9*	6.2	0.1	1.0	4.4
COC(=O)c1ccccc1CC1SC(N)=NC1=O (stereo unspecified)	-3.2	0.7	3.2	-0.2	-1.2	-1.6	/	/
O=C(NN=Cc1ccccc1C(F)(F)F)c1cc(-c2ccc(Cl)cc2)n[nH]1	-3.5	/	2.1	-0.3	-4.7	-1.5	/	/
COc1ccccc1-n1cc2ccc([N+](=O)[O-])cc2n1	8.6*	1.3	10.0	0.2	7.1	0.1	0.5	6.6*
O=C(NCc1ccc(F)cc1)c1cc(-c2ccco2)on1	-0.5	-0.9	2.0	-0.3	0.4	-0.9	/	/
Cc1ccc2c(c1)-c1c(cnn1CC(=O)NCCc1ccc(O)cc1)CO2	0.9	/	-1.0	0.1	-2.8	-1.5	/	/
Cc1cc(C)n(-c2nc(C)nc3c2cnn3-c2ccccc2)n1	10.3*	0.7	-0.6	0.2	-0.4	-0.4	0.0	7.8*
Cc1csc2ncc(C(=O)Nc3ccon3)c(=O)n12	9.5*	-0.8	2.2	0.0	0.8	-1.2	0.0	1.2
COc1ccc(Cl)cc1C1=NOC2(CCC2)C(=O)N1Cc1ccc(NC(C)=O)cc1	9.4*	/	1.7	-1.5	-0.5	-1.0	-0.3	0.0
COc1ccc(C2CC(c3cccs3)=Nc3ccccc3S2)cc1 (stereo unspecified)	8.6*	2.4	7.8	0.5	6.5	0.3	0.2	4.0
CCCCN1CC[C@H](C)Oc2cc(Br)ccc2S1(=O)=O	1.2	/	-1.2	-0.1	-1.6	-0.6	/	/
Cc1ccc(-n2c3c(cc(C(=O)NC4CCSC4=O)c2=O)C(=O)CC(C)(C)C3)cc1 (stereo unspecified)	6.9*	0.0	-0.4	0.1	2.0	-1.4	-0.4	-0.9
Nc1[nH]c2ccccc2c1C(=O)NC1CC1	2.2	/	3.7	0.3	0.6	0.1	/	/
CCCCN=C(N)NC(=O)c1ccccc1	-1.2	/	3.1	1.2	-0.7	-1.0	/	/
Nc1ccc(Nc2nc(-c3cc4ccccc4oc3=O)cs2)cc1	-2.0	-0.5	4.4	-1.4	2.3	-1.6	/	/
